Laboratory results taken from PubChem BioAssay (NCI).
About 83,000 compounds went through this panel and 20% of them were active in at least one assay; those are over-represented in the sample as a whole.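 Values shown are percent growth following 48 h exposure of cells in 96-well plates to a single concentration of compound; below 10 was considered active.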 Calls of active or inactive are those of the source.

Legend:
Assay in all cases: NCI-60 one-dose screen, 48 h (100 = growth as untreated, 0 = no growth, -100 = all killed)
Details in all cases: 10 µM unless noted
HCT-15 colon = tested on: HCT-15 colon
HT29 colon = tested on: HT29 colon
SNB-19 CNS = tested on: SNB-19 CNS
U251 CNS = tested on: U251 CNS
PC-3 prostate = tested on: PC-3 prostate
LOX IMVI melanoma = tested on: LOX IMVI melanoma
SK-MEL-28 melanoma = tested on: SK-MEL-28 melanoma
SNB-75 CNS = tested on: SNB-75 CNS
UACC-62 melanoma = tested on: UACC-62 melanoma
SK-MEL-5 melanoma = tested on: SK-MEL-5 melanoma

Measured: growth

N#Cc1c(-c2ccccc2)cc(-c2ccccc2)n(CCCCCCC(=O)O)c1=O
inactive: HCT-15 colon 90.7% | HT29 colon 97.4% | SNB-19 CNS 96.3% | U251 CNS 98.1% | PC-3 prostate 105% | LOX IMVI melanoma 89.2% | SK-MEL-28 melanoma 103%

O=C1c2cc3c(cc2-c2c1c1ccc(Cl)cc1c(=O)n2CCCNCCO)OCO3
active: HCT-15 colon -78.3% | SNB-75 CNS -88.8% | SNB-19 CNS -62.8% | U251 CNS -94.6% | PC-3 prostate -85.5% | UACC-62 melanoma -70.7% | LOX IMVI melanoma -89.2% | SK-MEL-28 melanoma -74%

COc1ccc(-c2cc(-c3cccnc3)nc3sc(C(=O)Nc4ccccc4)c(N)c23)cc1OC
inactive: HCT-15 colon 63.5% | SNB-75 CNS 82.8% | SNB-19 CNS 79.8% | U251 CNS 61.3% | PC-3 prostate 56.9% | SK-MEL-5 melanoma 75.1% | UACC-62 melanoma 69.3% | LOX IMVI melanoma 60% | SK-MEL-28 melanoma 73.3%

Nc1nc(Nc2ccccc2SSc2ccccc2Nc2nc(N)nc(C(Cl)(Cl)Cl)n2)nc(C(Cl)(Cl)Cl)n1
inactive: HCT-15 colon 41% | HT29 colon 97.4% | SNB-19 CNS 70.2% | PC-3 prostate 44.3% | SK-MEL-5 melanoma 50.9% | UACC-62 melanoma 70% | SK-MEL-28 melanoma 89.2%
active: LOX IMVI melanoma -24.3%

COc1ccccc1-n1c(-c2ccc(O)cc2C)cn2c3c(=O)[nH]c(=O)n(C)c3nc12
inactive: HCT-15 colon 98.4% | SNB-19 CNS 117% | U251 CNS 97.6% | PC-3 prostate 77.1% | SK-MEL-5 melanoma 81.5% | UACC-62 melanoma 76.6% | LOX IMVI melanoma 72.6% | SK-MEL-28 melanoma 104%
active: SNB-75 CNS 7.76%

COc1ccc(-c2cc(-c3cccnc3)nc(S(=O)(=O)CC(=O)Nc3ccc(C)cc3)c2C#N)cc1OC
inactive: HCT-15 colon 95.1% | SNB-75 CNS 78.7% | SNB-19 CNS 94.6% | U251 CNS 91.7% | PC-3 prostate 83.7% | SK-MEL-5 melanoma 72% | UACC-62 melanoma 99.4% | LOX IMVI melanoma 88.9% | SK-MEL-28 melanoma 102%

C/C=C(/C(=C/C)c1ccc(O)cc1)c1ccc(O)cc1
active: SNB-75 CNS 9.32% | SK-MEL-5 melanoma 5.64%
inactive: HT29 colon 38.6% | SNB-19 CNS 34.6% | U251 CNS 32.8% | PC-3 prostate 46.2% | UACC-62 melanoma 31.2% | LOX IMVI melanoma 39.1% | SK-MEL-28 melanoma 52.4%

CN1CCN(CCCCCN=c2cc3c(=O)n(CCCCCN4CCN(C)CC4)c(=O)c4c(NCCCCCN5CCN(C)CC5)cc5c(O)n(CCCCCN6CCN(C)CC6)c(=O)c2c5c4-3)CC1
inactive: HCT-15 colon 107% | PC-3 prostate 12.6% | SK-MEL-5 melanoma 44.3% | UACC-62 melanoma 21.9%
active: SNB-75 CNS -8.4% | SNB-19 CNS 3.84% | U251 CNS 2.35% | LOX IMVI melanoma 1.9% | SK-MEL-28 melanoma -34.8%

COc1cc(NC(C)CCCN)c2nc(C)ccc2c1Oc1ccc(F)cc1 (stereo unspecified)
inactive: HCT-15 colon 71.2% | SNB-75 CNS 64.6% | SNB-19 CNS 78.8% | U251 CNS 73.2% | PC-3 prostate 63.9% | SK-MEL-5 melanoma 86.2% | UACC-62 melanoma 81.9% | LOX IMVI melanoma 51% | SK-MEL-28 melanoma 97.8%

C=C1CC[C@@H]2[C@](C)(COC(C)=O)[C@H](OC(C)=O)CC[C@@]2(C)[C@@H]1CC(NCc1ccccc1)C1=CCOC1=O (stereo partly specified)
inactive: HCT-15 colon 41% | SNB-75 CNS 76.9% | SNB-19 CNS 68.2% | U251 CNS 47.6% | PC-3 prostate 10.1% | UACC-62 melanoma 38.8% | LOX IMVI melanoma 44.6% | SK-MEL-28 melanoma 68.6%

CCN(CC)CCCCCCCNc1c2ccc(Cl)cc2nc2ccc(OC)cc12
active: HCT-15 colon -5.62% | SNB-75 CNS -94.1% | SNB-19 CNS -10.1% | U251 CNS -70.2% | PC-3 prostate -56.1% | SK-MEL-5 melanoma -100% | UACC-62 melanoma -55% | LOX IMVI melanoma -7.86% | SK-MEL-28 melanoma -77.4%

COc1ccc(C(=O)/C=C/c2ccc(C)cc2)cc1OC
inactive: HCT-15 colon 46.9% | SNB-75 CNS 64.9% | SNB-19 CNS 70.3% | U251 CNS 27.7% | UACC-62 melanoma 68.1% | LOX IMVI melanoma 48.6% | SK-MEL-28 melanoma 87.4%

CCCCOP(=O)(OCCCC)C(C(=O)OCC)C(CC(=O)OCC)C(=O)OCC (stereo unspecified)
inactive: HCT-15 colon 86.4% | SNB-75 CNS 59.9% | SNB-19 CNS 100% | PC-3 prostate 88.6% | SK-MEL-5 melanoma 109% | LOX IMVI melanoma 109% | SK-MEL-28 melanoma 104%

Nc1c(C(=O)Nc2cccc(Cl)c2)sc2nc3c(cc12)C(O)CCC3 (stereo unspecified)
inactive: HCT-15 colon 18.8% | SNB-75 CNS 28.8% | SNB-19 CNS 65.9% | U251 CNS 17.4% | PC-3 prostate 28.5% | SK-MEL-5 melanoma 28.7% | UACC-62 melanoma 44.6% | LOX IMVI melanoma 48.1% | SK-MEL-28 melanoma 55.8%

Cc1cc(C)cc(S(=O)(=O)n2ccc(-c3ccc4c(c3)CCC(C)(C)O4)n2)c1
inactive: HCT-15 colon 82.3% | SNB-75 CNS 87.2% | SNB-19 CNS 94.6% | U251 CNS 85.6% | PC-3 prostate 82.4% | SK-MEL-5 melanoma 82.9% | UACC-62 melanoma 73.9% | LOX IMVI melanoma 95% | SK-MEL-28 melanoma 102%
